# Reference: the supplement of paper PMC9694430
# Where a name gives a salt, the structure may show the parent alone.
# Assays:
# Experiment in all cases: thermal shift delta Tm vs DMSO control; higher = stronger stabilization (binding)
# Conditions in all cases: 12.5 µM; protein concentration 2 µM
# LOC_OS04G57630-cb004 = tested on: LOC_OS04G57630-cb004
# Summary of the method: (§1)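 Thermal shift values come from differential scanning fluorimetry on purified rice kinase domains made in E. coli, with melting temperatures obtained from Boltzmann fits. Samples of 19.5 μl held 2 μM kinase, 100 mM potassium phosphate pH 7.5, 150 mM NaCl, 10% glycerol, 5 × SYPRO Orange and compound in DMSO, and were heated from 25°C to 95°C at 0.05°C/s. Each shift is a triplicate mean relative to the DMSO-only protein sample.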
# LOC_OS05G07850-cb002 = tested on: LOC_OS05G07850-cb002
# Summary of the method: as §1
# LOC_OS05G16824-cb004 = tested on: LOC_OS05G16824-cb004
# Summary of the method: as §1
# LOC_OS05G28520-cb001 = tested on: LOC_OS05G28520-cb001
# Summary of the method: as §1
# LOC_OS05G30820-cb001 = tested on: LOC_OS05G30820-cb001
# Summary of the method: as §1
# LOC_OS05G43570-cb004 = tested on: LOC_OS05G43570-cb004
# Summary of the method: as §1
# LOC_OS06G16330-cb003 = tested on: LOC_OS06G16330-cb003
# Summary of the method: as §1
# LOC_OS06G22820-cb001 = tested on: T1, LOC_OS06G22820-cb001
# T1 sequence (whole entry): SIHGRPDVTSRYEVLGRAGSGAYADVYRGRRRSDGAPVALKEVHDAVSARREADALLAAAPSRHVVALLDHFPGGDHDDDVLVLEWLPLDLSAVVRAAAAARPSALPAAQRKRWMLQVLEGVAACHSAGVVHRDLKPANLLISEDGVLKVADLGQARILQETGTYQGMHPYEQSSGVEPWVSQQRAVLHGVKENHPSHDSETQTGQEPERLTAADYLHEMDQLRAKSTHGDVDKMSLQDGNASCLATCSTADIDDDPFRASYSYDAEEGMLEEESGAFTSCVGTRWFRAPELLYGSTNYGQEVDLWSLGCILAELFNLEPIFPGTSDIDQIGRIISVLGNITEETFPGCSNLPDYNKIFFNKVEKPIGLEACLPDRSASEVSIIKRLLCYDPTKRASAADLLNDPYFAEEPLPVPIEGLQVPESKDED
# Summary of the method: as §1
# LOC_OS07G06570-cb004 = tested on: LOC_OS07G06570-cb004
# Summary of the method: as §1
# LOC_OS07G07230-cb001 = tested on: LOC_OS07G07230-cb001
# Summary of the method: as §1
# 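Further: purified Escherichia coli-expressed rice kinase domain construct.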
# Sequence of LOC_OS06G16330-cb003 (as listed by the source): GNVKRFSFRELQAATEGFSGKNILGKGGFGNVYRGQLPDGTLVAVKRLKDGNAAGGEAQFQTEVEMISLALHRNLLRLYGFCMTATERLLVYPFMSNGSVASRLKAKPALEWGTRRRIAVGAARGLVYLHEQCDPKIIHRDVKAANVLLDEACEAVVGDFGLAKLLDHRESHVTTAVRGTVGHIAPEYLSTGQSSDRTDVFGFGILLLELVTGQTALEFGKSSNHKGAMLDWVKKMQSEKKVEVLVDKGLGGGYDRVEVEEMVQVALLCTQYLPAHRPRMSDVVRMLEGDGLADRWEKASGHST
Compound,thermal shift delta Tm (LOC_OS04G57630-cb004) [°C],thermal shift delta Tm (LOC_OS05G07850-cb002) [°C],thermal shift delta Tm (LOC_OS05G16824-cb004) [°C],thermal shift delta Tm (LOC_OS05G28520-cb001) [°C],thermal shift delta Tm (LOC_OS05G30820-cb001) [°C],thermal shift delta Tm (LOC_OS05G43570-cb004) [°C],thermal shift delta Tm (LOC_OS06G16330-cb003) [°C],thermal shift delta Tm (LOC_OS06G22820-cb001) [°C],thermal shift delta Tm (LOC_OS07G06570-cb004) [°C],thermal shift delta Tm (LOC_OS07G07230-cb001) [°C]
Cn1c(=O)c(F)c(Nc2ccc(I)cc2F)c2c(=O)n(C[C@@H](O)CO)cnc21,0.47,1.59,-1.32,0.23,0.72,1.08,0.18,0.76,0.33,0.02
COc1cc2ncnc(Oc3cccc(NC(=O)Nc4cc(C(C)(C)C(F)(F)F)on4)c3)c2cc1OC,0.6,2.95,-2.76,0.72,0.54,0.45,0.19,0.58,1.77,0.79
O=C(NC(NC(=S)Nc1ccc(F)c([N+](=O)[O-])c1)C(Cl)(Cl)Cl)C(c1ccccc1)c1ccccc1 (stereo not given),1.38,8.68,0.69,1.84,1.61,2.15,0.69,1.79,1.83,0.79
Cn1cnc2c(F)c(Nc3ccc(Br)cc3Cl)c(C(=O)NOCCO)cc21 [Selumetinib (AZD6244)],-0.08,-0.01,-2,0.43,0.51,0.42,0.02,0.61,0.8,0.42
CC(C)(C)c1nc(-c2ccc(NC(=O)Nc3cccc(C(F)(F)F)c3)c3ccccc23)c2c(N)nccn12 [kira6],1.93,6.62,9.24,0.74,0.66,3.12,4.28,0.73,0.73,0.14
CO[C@@H](C)Cn1c(=O)n(C)c2cnc3ccc(-c4cncc(C(C)(C)O)c4)cc3c21,0.18,4.35,-0.98,0.31,0.49,0.43,0.71,0.7,0.91,0.7
Cn1c2ccccc2c2c3c(c4c5ccccc5n(CCC#N)c4c21)CNC3=O,0.32,14.2,7.06,1.51,1.15,1.86,7.19,1.21,-0.17,1.18
Cc1cc(N2CCOCC2)cc2[nH]c(-c3c(NC[C@@H](O)c4cccc(Cl)c4)cc[nH]c3=O)nc12,-0.02,9.39,5.37,1.06,0.82,0.65,4.87,0.56,-0.16,0.74
COc1cc2nccc(Oc3ccc(NC(=O)C4(C(=O)Nc5ccc(F)cc5)CC4)cc3)c2cc1OC [Cabozantinib malate (XL184)],0.66,10.2,-1.18,1.86,0.41,0.69,1.53,0.93,1.5,-0.02
C[C@H](Nc1ncnc2[nH]cnc12)c1cc2ccc(F)cc2nc1-c1ccccn1,0.18,0.48,0.99,0.62,0.48,0.58,0.43,0.53,0.76,0.2
Cn1cc(-c2ccc3nnc(Sc4ccc5ncccc5c4)n3n2)cn1,0.16,0.32,-3.78,0.44,0.68,0.24,0.16,0.36,1.36,0.51
O=C1Nc2ccccc2/C1=C1/Nc2ccccc2C1=O [Indirubin],0.28,5.1,-2.11,0.79,1.11,0.4,0.35,0.47,1.39,0.66
CCc1cncnc1N1CCN(Cc2nc3ccc(C(F)(F)F)cc3[nH]2)CC1,-0.2,-0.11,-2.67,-0.08,0.66,0.46,0.02,0.76,0.84,-0.27
Cc1cc(Nc2cc(N3CCN(C)CC3)nc(/C=C/c3ccccc3)n2)n[nH]1 [ENMD-2076 L-(+)-Tartaric acid],4.1,11.2,10.9,5.68,1.55,0.7,5.83,0.62,1.73,0.39
CCCCNc1ncc(C(=O)NCc2ccc(-n3ccnc3)cc2)c(NC2CCC(O)CC2)n1 (stereo not given),3.08,11,8.45,0.43,1,0.57,11.2,0.49,1.44,0.57
Cc1c[nH]c(/C=C2\C(=O)Nc3ccccc32)c1CCC(=O)O,0.5,6.66,7.29,0.67,2.14,0.11,9.94,0.18,0.84,0.79
C#Cc1cccc(Nc2ncnc3cc(OCCOC)c(OCCOC)cc23)c1 [Erlotinib],0.41,8.18,-4.3,0.22,0.36,-0.04,3.38,0.08,0.67,-0.73
Cc1cc(Nc2ncc(Cl)c(Nc3ccccc3S(=O)(=O)C(C)C)n2)c(OC(C)C)cc1C1CCNCC1 [Ceritinib (LDK378)],0.2,3.05,-1.5,0.31,0.63,0.27,4.76,0.68,1.5,0.14
O=c1cc(-c2cccc3c2Sc2ccccc2S3)oc(N2CCOCC2)c1,-0.22,0.85,0.1,0.74,0.44,0.13,-0.34,0.79,0.35,-0.3
CCN1CCN(Cc2ccc(Nc3ncc(F)c(-c4cc(F)c5nc(C)n(C(C)C)c5c4)n3)nc2)CC1,1.35,12.6,3.33,0.73,0.2,0.41,6.17,0.41,1.14,0.37

Compound,thermal shift delta Tm (LOC_OS04G57630-cb004) [°C],thermal shift delta Tm (LOC_OS05G07850-cb002) [°C],thermal shift delta Tm (LOC_OS05G16824-cb004) [°C],thermal shift delta Tm (LOC_OS05G28520-cb001) [°C],thermal shift delta Tm (LOC_OS05G30820-cb001) [°C],thermal shift delta Tm (LOC_OS05G43570-cb004) [°C],thermal shift delta Tm (LOC_OS06G16330-cb003) [°C],thermal shift delta Tm (LOC_OS06G22820-cb001) [°C],thermal shift delta Tm (LOC_OS07G06570-cb004) [°C],thermal shift delta Tm (LOC_OS07G07230-cb001) [°C]
"Nc1nc2cc(-c3ccc4ncc(C(=O)N5CCOCC5)n4c3)ccc2o1 [Serabelisib (INK-1117,MLN-1117,TAK-117)]",0.92,2.64,6.24,0.55,0.04,0.35,0.24,0.5,1.85,0.61
CCc1nc(-c2cccc(C)c2)c(-c2ccnc(NC(=O)c3ccccc3)c2)s1,0.17,4.1,-0.96,0.55,0.63,-0.08,0.66,0.77,1.16,-0.21
CNC(=O)CN1CCC(Oc2cc3c(Nc4cccc(Cl)c4F)ncnc3cc2OC)CC1 [Sapitinib (AZD8931)],0,3.04,-12,-0.17,0.6,0.17,1.14,0.37,0.48,-0.24
FC(F)(F)c1ccc(CNc2ccc(Cc3c[nH]c4ncc(Cl)cc34)cn2)cn1 [Pexidartinib (PLX3397)],1.53,8.75,5.17,1.46,0.74,0.8,8.9,0.41,0.14,-0.31
O=C(Nc1cccc(Cl)c1)Nc1ncc(CCNc2ncnc3ccsc23)s1 [SNS-314 Mesylate],2.15,7.18,2.52,1.77,0.46,1.08,4.68,1.24,0.91,-0.06
CC(C)(C)c1nc(-c2cccc(NS(=O)(=O)c3c(F)cccc3F)c2F)c(-c2ccnc(N)n2)s1,1.63,9.38,8.29,0.83,3.66,0.62,3.39,0.62,0.8,0.6
Cc1[nH]nc2ccc(-c3cncc(OC[C@@H](N)Cc4ccccc4)c3)cc12,0.79,6.97,1.39,0.6,0.56,1.24,0.93,0.49,0.93,0
COc1cc2ncnc(Nc3ccc(Oc4ccccc4)cc3C)c2cc1OC,0.31,8.78,-9.65,0.23,0.05,-0.01,2.86,0.95,1.5,0.54
N#C/C(=C\c1ccc(O)c(O)c1)C(=O)NCc1ccccc1 [AG-490 (Tyrphostin B42)],-1.22,-1.56,-18.1,1.95,0.64,0.9,-0.03,1,2.29,0.61
Cc1cnc(NC(=O)Nc2cc(Br)c(C)cc2OC[C@@H]2CNCCO2)cn1,0.36,3.74,5.41,0.03,0.41,0.24,0.75,0.22,0.46,0.19
N#Cc1c(Oc2ccc(F)c(NC(=O)Cc3cccc(C(F)(F)F)c3)c2)ccc2nc(NC(=O)C3CC3)sc12,0.09,0.32,-2.82,0.59,0.49,0.4,0.5,0.74,1.21,0.32
CN(C)CCOc1ccc(-c2nc(-c3ccncc3)c(-c3ccc4c(c3)CC/C4=N\O)[nH]2)cc1,0.24,1.09,-2.35,-0.03,0.65,0.64,-0.3,0.47,0.49,0.18
C[C@H]1CNCCCN1S(=O)(=O)c1cccc2cncc(F)c12 [Ripasudil (K-115) hydrochloride dihydrate],0.43,3.53,-0.98,0.51,0.26,0.76,0.41,0.46,0.19,0.2
"CO[C@H]1C[C@@H]2CC[C@@H](C)[C@@](O)(O2)C(=O)C(=O)N2CCCC[C@H]2C(=O)O[C@H]([C@H](C)C[C@@H]2CC[C@@H](OP(C)(C)=O)[C@H](OC)C2)CC(=O)[C@H](C)/C=C(\C)[C@@H](O)[C@@H](OC)C(=O)[C@H](C)C[C@H](C)/C=C/C=C/C=C/1C [Ridaforolimus (Deforolimus, MK-8669)]",-0.31,0.02,-1.14,0.42,0.41,0.24,-0.22,0.77,1.03,0.31
COC(=O)N[C@@H](C)CNc1nccc(-c2cn(C(C)C)nc2-c2cc(Cl)cc(NS(C)(=O)=O)c2F)n1 [Encorafenib (LGX818)],-0.17,5.07,-3.57,0.85,0.58,0.22,1.92,0.46,1.58,0.67
Cc1cc(Nc2cc(N)ncn2)c(=O)n2c1C(=O)NC21CCCCC1,0.21,5.64,1.99,-0.15,0.03,0.05,0.4,0.25,0.6,0.71
OC1CCC(Nc2ncc3nc(Nc4c(F)cc(F)cc4F)n([C@H]4CCOC4)c3n2)CC1 (stereo not given in full) [Tanzisertib(CC-930)],-0.03,0.72,2.14,0.46,0.23,0.42,-0.07,0.59,1.81,0.44
CCS(=O)(=O)c1cccc(-c2cc(C(=O)NC3CCN(C)CC3)c(C)c3[nH]c4ncc(C)cc4c23)c1,2.61,13.6,10.6,2.38,3.26,0.4,8.47,-0.41,0.61,0.94
C[C@@H](Nc1cc(F)cc(F)c1)c1cc(C(=O)N(C)C)cc2c(=O)cc(N3CCOCC3)oc12,0.46,-0.67,-4.22,0.89,0.53,0.2,-0.67,0.43,1.06,0.35
